Experimental data reported in PubChem BioAssay (NCI).
This is part of a sample that, as a whole, favours compounds with a hit. Of some 79,000 tested, about 15% had one in any assay. Calls of active or inactive are those of the source. Rule as the data show it: active = growth inhibition above about 70%; inactive = the rest.

Legend:
[1] = NCI Yeast Anticancer Drug Screen. Data for the rad50 strain (AID 155);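 also: 0% = growth of vehicle-only cultures of the same strain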; details: S. cerevisiae rad50 strain growth inhibition; at 50.0 µM; active compounds read high
Outline: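 DNA repair mutant yeast, compound exposure, growth read-out; inhibition is taken relative to vehicle.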

[2] = NCI Yeast Anticancer Drug Screen. Data for the mec2-1 strain (AID 157); details: S. cerevisiae mec2-1 strain, at 50.0 µM, active compounds read high
Outline: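 Strain: mec2-1 (DNA repair/cell cycle alteration). Compound exposure, then growth measured; inhibition expressed relative to vehicle.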

[3] = NCI Yeast Anticancer Drug Screen. Data for the sgs1 mgt1 strain (AID 161);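 also: 0% = growth of cultures given vehicle only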; details: S. cerevisiae sgs1 mgt1 strain, at 50.0 µM, active compounds read high
Outline: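 Inhibition of yeast growth, normalised to vehicle-treated controls, is reported for a strain bearing genetic alterations in DNA damage repair.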

[4] = NCI Yeast Anticancer Drug Screen. Data for the cln2 rad14 strain (AID 165);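 also: 0% = growth equal to vehicle treated cultures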; details: S. cerevisiae cln2 rad14 strain, at 50.0 µM, active compounds read high
Outline: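 Compounds are applied to the cln2 rad14 yeast strain, and growth is then compared with that of vehicle-treated cultures to give inhibition.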

[5] = NCI Yeast Anticancer Drug Screen. Data for the bub3 strain (AID 167); details: S. cerevisiae bub3 mutant strain, at 50.0 µM, active compounds read high
Outline: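 In this screen, a yeast mutant lacking normal mitotic checkpoint function is challenged with compound. Relative growth versus vehicle gives the inhibition value.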

[6] = NCI Yeast Anticancer Drug Screen. Data for the mlh1 rad18 strain (AID 175); details: S. cerevisiae mlh1 rad18 strain growth inhibition; at 50.0 µM; active compounds read high
Outline: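 Read-out is yeast growth inhibition, calculated against vehicle-only controls. The compound was applied to a strain engineered with DNA damage repair alterations.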

Measured: growth inhibition

COc1ccc(-c2coc3cc(O)cc(O)c3c2=O)cc1
inactive: [1] 36.6% | [2] 22.6% | [3] 59.4% | [4] 31.7% | [5] 58.4% | [6] 62.9%

Clc1c(Cl)c(Cl)c(CSCc2c(Cl)c(Cl)c(Cl)c(Cl)c2Cl)c(Cl)c1Cl
inactive: [1] -16.2% | [2] -7% | [3] -12.2% | [4] -31.9% | [5] 2.1% | [6] -13.3%

Cc1c(F)c(N)c2c(=O)cc(-c3ccc(N)c(F)c3)oc2c1F
inactive: [1] 32.8% | [2] 16.1% | [3] 30.1% | [4] 21.3% | [5] 22.9% | [6] 1.2%

O=C(/C=C/c1ccc(Cl)cc1)c1ccc(Cl)s1
inactive: [1] -52% | [2] -48.8% | [3] -23.1% | [4] -16.2% | [5] -16.1% | [6] -24.9%

COc1ccc2c3ccc4c(c3n(C)c2c1)C(=O)c1ccccc1C4=O
inactive: [1] -38.3% | [2] -36.2% | [3] -53% | [4] -14.7% | [5] -22.8% | [6] -46.1%

O=C(c1ccccc1)N1C(=O)c2ccccc21
inactive: [1] -11.1% | [2] 5.75% | [3] -12.8% | [4] -16.3% | [5] 9.5% | [6] -15.5%

NC(=O)c1cc2c(c3c1CCCC3)CCCC2
inactive: [1] 4.2% | [2] -6.6% | [3] -3.55% | [4] -52% | [5] -13.9% | [6] -2.3%

O=C1c2ccccc2C(=O)N1c1cccc2ccccc12
inactive: [1] 51.4% | [2] 8.2% | [3] 26.6% | [4] -19.4% | [5] 55.7% | [6] 62%

COc1ccc(C2(C3NCCC4=C3CCCC4)CC2)cc1 (stereo unspecified)
inactive: [1] 11.9% | [2] -5.75% | [3] 32% | [4] -4.1% | [5] -3.7% | [6] 23.6%

CC[N+](CC)(CC)C[Si](C)(C)C
inactive: [1] 5.05% | [2] 5.7% | [3] 12.1% | [4] 2.4% | [5] 12% | [6] -6%

CN(C)c1ccc(C=C2/C(=N\O)c3ccccc3/C2=N/O)cc1
inactive: [1] -1.5% | [2] 38.1% | [3] 39% | [4] -8.2% | [5] 34.2% | [6] 48.1%

C=CC12CCC(CC1)n1c(=O)n(C)c(=O)n12
inactive: [1] -8.05% | [2] -11.7% | [3] -11.4% | [4] -34.5% | [5] -18% | [6] -6.8%

CC(COC(=O)c1ccc(N)cc1)NC1CCCCC1 (stereo unspecified)
inactive: [1] -8.2% | [2] 1.1% | [3] 19.6% | [4] 13.7% | [5] -2.25% | [6] -16.6%

O=C(O)c1ccc(Cl)c(N=C/C=C/c2ccccc2)c1
inactive: [1] 1.85% | [2] -37.5% | [3] 6.6% | [4] -15.3% | [5] 3.45% | [6] -6.9%

COc1ccc2c(NCCCCCCNc3c4ccccc4nc4cc(OC)ccc34)c3ccccc3nc2c1
active: [1] 89.9% | [2] 91.6% | [3] 92.5% | [4] 87.5% | [5] 91.5% | [6] 89.7%

CCC(C)(C)N
inactive: [1] 0.3% | [2] 2.7% | [3] 4.25% | [4] -73.2% | [5] 9.15% | [6] -20.2%

COCCOCOC(C)(C)CCCCl
inactive: [1] 11.3% | [2] 24% | [3] 21.9% | [4] -5.2% | [5] -2.1% | [6] -20%

CNC(=O)c1ccccc1C(O)c1ccc(C)cc1 (stereo unspecified)
inactive: [1] 7.65% | [2] -6.3% | [3] 17.6% | [4] 23.4% | [5] 37.6% | [6] 20.6%

O=[N+]([O-])c1cc(Cl)c(Cl)c(Cl)c1Cl
inactive: [1] 17.1% | [2] 3.4% | [3] -1% | [4] 14.8% | [5] 7.3% | [6] 31.4%

COC(=O)c1c2c(cc3c1CC1(Cc4ccccc4C1)C3)CCC2
inactive: [1] 1.15% | [2] 11.6% | [3] 17% | [4] 0.6% | [5] 2.6% | [6] 18.6%

CCN(CC)c1cc(-c2ccccc2)oc(=O)c1Cl
inactive: [1] 25.8% | [2] -10.3% | [3] 13.6% | [4] 9.4% | [5] 16.5% | [6] 20.6%

CCOc1nc(N)nc(C)c1N=Nc1ccccc1C
inactive: [1] 18.8% | [2] 18.1% | [3] 5.7% | [4] -12.5% | [5] 12.2% | [6] 15.7%

Cc1cn(C2CC(O)C(CO)O2)c(=O)nc1N1CCCCCCC1 (stereo unspecified)
inactive: [1] -6.85% | [2] -4.8% | [3] -11.3% | [4] -12.3% | [5] 4.85% | [6] 0.3%

CC(C)C1OC2(C)OC(=N)C1(C#N)C(C#N)(C#N)C2C (stereo unspecified)
inactive: [1] -0.75% | [2] 2.2% | [3] -18.5% | [4] -10.7% | [5] -17.5% | [6] -13.8%

Cc1ccc(S(=O)(=O)OCC2(COS(=O)(=O)c3ccc(C)cc3)CCC2)cc1
inactive: [1] -7.8% | [2] -7.75% | [3] 0.25% | [4] -8.95% | [5] 16% | [6] -15%

NC(=O)NC(=O)OCC(F)(F)C(F)(F)C(F)(F)C(F)(F)C(F)(F)C(F)(F)C(F)(F)F
inactive: [1] 45.8% | [2] 9.9% | [3] 31.4% | [4] 15.6% | [5] -0.45% | [6] 6.85%

CN(C)CCCN1N=Nc2cccc3cccc1c23
inactive: [1] 1.75% | [2] 8.25% | [3] -14.3% | [4] 11.7% | [5] 15.2% | [6] 20.1%

CN(C)c1nc(Oc2nc(N(C)C)nc(N(C)C)n2)nc(N(C)C)n1
inactive: [1] -21.8% | [2] -26.6% | [3] -30.9% | [4] -8.5% | [5] -21.4% | [6] -31.9%

CCCC1OCCO1
inactive: [1] -15.3% | [2] -0.95% | [3] -6.85% | [4] -4.5% | [5] 5.15% | [6] -3.9%

CCOC(=O)C(Cc1c[nH]c2ccccc12)NCCN (stereo unspecified)
inactive: [1] -4.85% | [2] 4.8% | [3] -1.45% | [4] -9.95% | [5] -7.25% | [6] -3.8%

COc1cc2cccnc2c2[nH]c(=O)c3c(c12)CCC3
inactive: [1] 13.9% | [2] 9.35% | [3] -6% | [4] -16.4% | [5] 7.2% | [6] 7.25%

O=C(c1ccccc1)c1ccc2c(c1)-c1ccccc1-2
inactive: [1] 7.3% | [2] -7% | [3] 15.1% | [4] -21.1% | [5] 12.8% | [6] 12.8%

Nc1cccc(C(CC(=O)O)CC(=O)O)c1
inactive: [1] 14.8% | [2] 10.9% | [3] 13% | [4] 16.7% | [5] -1.5% | [6] 15.8%

N=C(N)SCc1cccc2ccc3cccc(CSC(=N)N)c3c12
inactive: [1] 4.05% | [2] 8.5% | [3] 17.4% | [4] -3.1% | [5] 2.6% | [6] 30.9%

CCOC(=O)/C=C(/C)C#N
inactive: [1] -9.65% | [2] -3.7% | [3] -11.8% | [4] 7.4% | [5] 9.55% | [6] 2.9%

COc1cccc(N2C(=O)/C(=C/c3ccc(N(CCC#N)CCC#N)cc3)N=C2c2cc([N+](=O)[O-])ccc2Cl)c1
inactive: [1] 7.9% | [2] 27.9% | [3] 40.8% | [4] 32% | [5] 32.1% | [6] 28.9%

COc1ccc(C(C)=O)cc1CCCO
inactive: [1] -1.55% | [2] 5.85% | [3] 0.4% | [4] 30.6% | [5] 13% | [6] 20.6%

CN(C)CCSc1nc2ccccc2o1
inactive: [1] 12.2% | [2] 20.8% | [3] 27.7% | [4] 21.1% | [5] 16.9% | [6] 32.9%

CCOC(=O)C1=NC(c2ccccc2)(c2ccccc2)OC1=C(Cl)Cl
inactive: [1] 0.8% | [2] -16.4% | [3] -0.2% | [4] 19.8% | [5] -11.4% | [6] -10.5%

CCCCC1(CCS)C(=O)NC(=Nc2ccccc2)NC1=O (stereo unspecified)
inactive: [1] -0.95% | [2] -3.95% | [3] 11.8% | [4] -37.3% | [5] 22.7% | [6] -11.8%

N#CC1CC2c3ccccc3C1([N+](=O)[O-])c1ccccc12 (stereo unspecified)
active: [6] 70.7%
inactive: [1] 54.5% | [2] 26.9% | [3] 12.8% | [4] 43% | [5] 45%
